Bioassay records: PubChem BioAssay, National Center for Advancing Translational Sciences (NCATS)
KinaseGlo FLuc: Kinase-Glo luciferase inhibition (counter-screen). Q27757. Kinase-Glo luciferase, ATP luminescence, 8 min. Potency, µM (highest dose often 38.3 µM), without a hit: at the highest dose activity change, negative = inhibition, hits mostly inhibitors. 0.28% of 200,000 active; further: nearly all actives have a fitted effect of over 60% in size
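Compound is pinned into ATP-containing buffer (10 uM ATP, imidazole pH 7.2, 7 mM MgCl2). Kinase-Glo luciferase reagent is then added. Light output is recorded following an 8-min room-temperature incubation.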
Tau fluor counter: counter-screen for tau fibril formation inhibitors; tau K18 P301L Alexa594 fluorescence, heparin fibrillization; 0.93% of 280,000 active; Potency, µM (top dose mostly 57.7 µM), without a hit: at the top dose activity change, negative = decrease; further: nearly all actives have a fitted effect of over 55% in size
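Human tau K18 P301L (15 uM unlabeled, 0.24 uM Alexa 594-labeled) in 100 mM sodium acetate pH 7 with 20 uM heparin, 6 hr at 37 C. ThT 30 uM added, 1 hr ambient; Alexa 594 FP and total fluorescence read at 555/632 nm.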
Tau fibril ThT: blocks human tau fibril formation measured by thioflavin T | 2.1% of 270,000 active | Potency, µM (highest dose often 57.4 µM), for the others: top-dose activity, negative = inhibition, hits mostly inhibitors | P10636 | recombinant tau K18 P301L, heparin-induced fibrillization, ThT fluorescence | AID 1460; further: nearly all actives have a fitted effect of over 55% in size
Target sequence (P10636 561-689 P618L limits assumed): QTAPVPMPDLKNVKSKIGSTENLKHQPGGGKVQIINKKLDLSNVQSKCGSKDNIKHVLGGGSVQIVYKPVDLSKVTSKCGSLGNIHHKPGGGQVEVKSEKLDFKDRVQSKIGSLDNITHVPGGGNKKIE
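Tau K18 P301L fragment (15 uM unlabeled plus 0.24 uM Alexa 594-labeled) in 100 mM sodium acetate pH 7 with compound, fibrillization induced by 20 uM heparin for 6 hr at 37 C. Thioflavin T (30 uM) added, fluorescence read after 1 hr (ex 450, em 510 nm).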
Tau fibril FP: inhibitors of human tau fibril formation; P10636; K18 P301L tau heparin fibrillization, Alexa594 FP, 6 h; Potency, µM (top dose mostly 57.7 µM), for inactives: at the highest dose activity, negative = inhibition, actives largely listed as inhibitors; 0.39% of 280,000 active; AID 1468; further: nearly all actives have a fitted effect of over 55% in size
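Heparin (20 uM) drove fibril formation of recombinant tau K18 P301L, 15 uM unlabeled with 0.24 uM Alexa 594 label, for 6 hr at 37 C in 100 mM sodium acetate pH 7. Fluorescence polarization (555/632 nm) read 1 hr after 30 uM ThT.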
NPSR antagonist: neuropeptide S receptor (human) antagonism, cAMP; AID 1461; 1% of 220,000 active; Potency, µM (highest dose often 38.3 µM), for inactives: at the highest dose activity change, negative = inhibition, most hits filed as inhibitors; Q6W5P4; CHO-NPSR cells, cAMP TR-FRET, antagonist mode; further: nearly all actives have a fitted effect of over 50% in size
Target sequence (Q6W5P4 whole entry, looked up): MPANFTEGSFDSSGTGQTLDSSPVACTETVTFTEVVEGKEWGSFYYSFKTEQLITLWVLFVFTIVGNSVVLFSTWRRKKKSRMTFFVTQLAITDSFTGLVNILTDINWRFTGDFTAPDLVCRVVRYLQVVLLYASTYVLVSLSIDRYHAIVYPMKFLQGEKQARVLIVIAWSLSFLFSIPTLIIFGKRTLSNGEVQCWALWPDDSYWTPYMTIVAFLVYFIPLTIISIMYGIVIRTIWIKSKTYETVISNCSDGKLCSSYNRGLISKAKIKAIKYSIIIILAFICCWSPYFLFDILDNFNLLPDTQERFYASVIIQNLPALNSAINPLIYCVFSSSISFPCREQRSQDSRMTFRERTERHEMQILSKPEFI
Starred values were filed as active, the others as inactive; u = inconclusive; x = no result given; [ ] = dose if it differs, or a comment. Rows were chosen to be rich in hits. Some 3.3% of all compounds tested hit in one or more screens of this group. The call rests on the fitted dose curve; in most records, active means well fitted curve in the direction sought with a large enough effect; inconclusive means small, poorly fitted or top-dose-only effect, or another doubt; inactive means no such curve, though single readings can be large; an effect the other way counts as inactive or inconclusive. On the % scale 0 is the no-effect control and ±100 the full control effect; potency means the concentration at half of the fitted maximal effect.

SMILES | KinaseGlo FLuc | Tau fluor counter | Tau fibril ThT | Tau fibril FP | NPSR antagonist
CCc1nnc(NS(=O)(=O)c2ccc(NC(=O)OC)cc2)s1 | 3% | -9% | -8% | -5% | -22%[7.67 µM]
COc1ccccc1Nc1c2c(nc3ccc(NC(=O)c4ccc(OC)c(OC)c4)cc13)CCCC2 | x | u | 25µM* | -17% | x
CCOC(=O)N1CCC(Nc2c(Nc3ccc(F)cc3)c(=O)c2=O)CC1 | -2% | -20% | -9% | u | -13%[46.1 µM]
Nc1c(C(=O)c2ccccc2)sc(Nc2ccc(Cl)c(Cl)c2)c1C(=O)Nc1ccccc1 | x | u | 20µM* | -13% | x
CCN(CC)S(=O)(=O)c1ccc(C(=O)NCCSc2c(-c3ccc(OC)cc3)[nH]c3ccccc23)cc1 | x | 4µM*[quencher] | -2% | 3% | x
COc1ccc(/C=C2\SC(=O)N(CCNC(=O)Cc3coc4cc(C)ccc34)C2=O)cc1OC | -4% | -25% | 13µM* | u | 12%
COc1cccc(OC)c1C(=O)Nc1nnc(C)s1 | x | -2% | -8% | 0% | x
Cc1ccc(C(=O)c2coc3cc([N+](=O)[O-])c(O)c([N+](=O)[O-])c23)cc1 | -2% | -28% | 3.5µM* | -1% | -25%
COCCN1Cc2cccc(C(=O)Nc3ccc(C(=O)OC)cc3)c2C1=O | x | -7% | 5% | u | x
Cc1c(Br)c(=O)oc2c(Br)c(O)c(O)cc12 | 0% | u | 13µM* | u | -2%
CSc1nc(-c2ccc(C)cc2)nc(N)c1C#N | x | -8% | -5% | -10% | u
CCCNS(=O)(=O)c1cc(-c2nnc3c4ccccc4c(C)nn23)ccc1OC | x | 5% | 2% | -3% | x
COc1ccc(N2CCN(c3nc(-c4cccs4)nc4ccccc34)CC2)cc1 | x | u | u | -4% | -26%
Cc1ccc(-c2onc(C)c2C)cc1S(=O)(=O)N1CCCCC1 | x | -19% | -8% | 6% | x
Cc1cc(C)c(NC(=O)Cn2c(=O)c3cccn3c3ccccc32)c(C)c1 | x | u | u | 7.9µM* | x
Cc1ccc(-n2c(=O)c3cccnc3n2CC(=O)Nc2ccc(Br)cc2)cc1C | x | u | -1% | u | x
C/C(=N\Nc1ccc([N+](=O)[O-])cc1)c1ccc(O)cc1 | 6% | u | 3.2µM* | 13% | -17%
Clc1ccc2c(NCCNc3ccnc4cc(Cl)ccc34)ccnc2c1 | 1%[7.66 µM] | x | x | x | x
Cc1[nH]n2c(=O)cc(-c3ccc(Cl)cc3)nc2c1-c1ccccc1 | x | u | 14µM* | -2% | x
COc1ccc(/C=C/C(=O)C2C(=O)C=C(C)OC2=O)cc1O (stereo not drawn) | u | u | 25µM* | -2% | -12%[46.1 µM]
CN(C)c1ccc(/C=C2\N=C(c3ccc(Cl)c([N+](=O)[O-])c3)NC2=O)cc1 | x | u | 0.89µM* | -15% | 23%
COc1cc2c(cc1NC(=O)CSCC(=O)O)oc1ccccc12 | -3% | -4% | -4% | 5% | -14%[46.1 µM]
Oc1ccc(C2Nc3cccc4cccc(c34)N2)c(O)c1 | -1% | 7.9µM*[quencher] | 14µM* | u | -11%[46.1 µM]
Cc1ccc(-c2nc3s/c(=C\c4ccco4)c(=O)n3n2)cc1 | -11% | -13% | u | 4% | 1%[46.1 µM]
Cc1ccc(C)c(N2CCN(c3c(CN4CCCC4)c(=O)oc4ccccc34)CC2)c1 | x | -25% | u | -13% | x
SMILES | KinaseGlo FLuc | Tau fluor counter | Tau fibril ThT | Tau fibril FP | NPSR antagonist
CC(=O)[C@@]1(N=Nc2ccc(S(N)(=O)=O)cc2)CCOC1=O | 0%[7.66 µM] | x | x | x | x
COc1cc(Nc2ccccn2)cc(C(=O)Nc2cccc(C(F)(F)F)c2)c1 | x | 14µM*[quencher] | -17% | -13% | -24%
Cc1cc(C(=O)Nc2ccccc2)oc1C | 13µM* | -8% | -13% | 1% | -7%[46.1 µM]
Cc1ccc([C@@H]2C3COCC=C3C(C#N)=C(N)C2(C#N)C#N)o1 (stereo partly drawn) | 13% | -16% | 25µM* | u | -12%[46.1 µM]
CCN(CCO)c1nc(SC)nc2c1sc1nc(-c3ccco3)c3c(c12)CCC3 | 0% | u | 25µM* | u | -28%[46.1 µM]
O=C1C=C(Nc2ccccc2)C(=O)c2ccccc21 | -28% | -22% | u | 4% | 57%
CS(=O)(=O)c1ccc(C(=O)NCCN2C(=O)S/C(=C\c3cccnc3)C2=O)cc1[N+](=O)[O-] | -3% | u | 16µM* | u | -33%
